# Test results: the supplement of paper PMC4466140
# Assays:
# Experiment in all cases: SPOT peptide array binding signal intensity (averaged, normalized) (arbitrary units (background-subtracted, floor 0; scale differs between SH3 domains)); higher = stronger binding of the SH3 domain to the peptide
# CaNbp2 = target: CaNbp2
# Summary of the method: (§1)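 GST-SH3 fusions from four yeast species, purified on glutathione Sepharose, were incubated at 10 μg/ml overnight at 4°C on membranes of synthetic 15-mer peptides in which cysteines were replaced with serines. Binding signal is the normalized, background-subtracted spot intensity averaged over replicates, in domain-specific arbitrary units.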
# CaRvs167 = target: CaRvs167
# Summary of the method: as §1
# CaRvs167-3 = target: CaRvs167-3
# Summary of the method: as §1
# CaSho1 = target: CaSho1
# Summary of the method: as §1
# CaSla1-D1-D2 = target: CaSla1-D1-D2
# Summary of the method: as §1
# CaSla1-D3 = target: CaSla1-D3
# Summary of the method: as §1
# ScAbp1 = target: ScAbp1
# Summary of the method: as §1
# ScBbc1 = target: ScBbc1
# Summary of the method: as §1
# ScBem1-D1 = target: ScBem1-D1
# Summary of the method: as §1
# ScBzz1-D1 = target: ScBzz1-D1
# Summary of the method: as §1
# ScBzz1-D2 = target: ScBzz1-D2
# Summary of the method: as §1
# ScCyk3 = target: ScCyk3
# Summary of the method: as §1
# ScFus1 = target: ScFus1
# Summary of the method: as §1
# ScHof1 = target: ScHof1
# Summary of the method: as §1
# ScHse1 = target: ScHse1
# Summary of the method: as §1
# ScLsb1 = target: ScLsb1
# Summary of the method: as §1
# ScLsb2 = target: ScLsb2
# Summary of the method: as §1
# ScLsb3 = target: ScLsb3
# Summary of the method: as §1
# ScLsb4 = target: ScLsb4
# Summary of the method: as §1
# ScMyo3 = target: ScMyo3
# Summary of the method: as §1
# ScMyo5 = target: ScMyo5
# Summary of the method: as §1
# ScNbp2 = target: ScNbp2
# Summary of the method: as §1
# ScPex13 = target: ScPex13
# Summary of the method: as §1
# ScRvs167 = target: ScRvs167
# Summary of the method: as §1
# ScSho1 = target: ScSho1
# Summary of the method: as §1
# ScSla1-D1-D2 = target: ScSla1-D1-D2
# Summary of the method: as §1
# ScSla1-D3 = target: ScSla1-D3
# Summary of the method: as §1
# SpAbp1-D1 = target: SpAbp1-D1
# Summary of the method: as §1
# SpBbc1 = target: SpBbc1
# Summary of the method: as §1
# SpBzz1-D1 = target: SpBzz1-D1
# Summary of the method: as §1
# SpBzz1-D2 = target: SpBzz1-D2
# Summary of the method: as §1
# SpCyk3 = target: SpCyk3
# Summary of the method: as §1
# SpHof1 = target: SpHof1
# Summary of the method: as §1
# SpHof1-2 = target: SpHof1-2
# Summary of the method: as §1
# SpHof1-3 = target: SpHof1-3
# Summary of the method: as §1
# SpHse1 = target: SpHse1
# Summary of the method: as §1
# SpLsb1 = target: SpLsb1
# Summary of the method: as §1
# SpLsb4 = target: SpLsb4
# Summary of the method: as §1
# SpMyo1 = target: SpMyo1
# Summary of the method: as §1
# SpNbp2 = target: SpNbp2
# Summary of the method: as §1
# SpPex13 = target: SpPex13
# Summary of the method: as §1
# SpRvs167 = target: SpRvs167
# Summary of the method: as §1
# SpSla1-D1-D2 = target: SpSla1-D1-D2
# Summary of the method: as §1
# SpSla1-D3 = target: SpSla1-D3
# Summary of the method: as §1
# AgAbp1 = target: AgAbp1
# Summary of the method: as §1
# AgBbc1 = target: AgBbc1
# Summary of the method: as §1
# AgBem1-D1 = target: AgBem1-D1
# Summary of the method: as §1
# AgBzz1-D1 = target: AgBzz1-D1
# Summary of the method: as §1
# AgBzz1-D2 = target: AgBzz1-D2
# Summary of the method: as §1
# AgCyk3 = target: AgCyk3
# Summary of the method: as §1
# AgFus1 = target: AgFus1
# Summary of the method: as §1
# AgHof1 = target: AgHof1
# Summary of the method: as §1
# AgHse1 = target: AgHse1
# Summary of the method: as §1
# AgLsb1 = target: AgLsb1
# Summary of the method: as §1
# AgLsb4 = target: AgLsb4
# Summary of the method: as §1
# AgMyo5 = target: AgMyo5
# Summary of the method: as §1
# AgNbp2 = target: AgNbp2
# Summary of the method: as §1
# AgRvs167 = target: AgRvs167
# Summary of the method: as §1
# AgSho1 = target: AgSho1
# Summary of the method: as §1
# AgSla1-D1-D2 = target: AgSla1-D1-D2
# Summary of the method: as §1
# AgSla1-D3 = target: AgSla1-D3
# Summary of the method: as §1
# CaAbp1-D1 = target: CaAbp1-D1
# Summary of the method: as §1
# CaAbp1-D2 = target: CaAbp1-D2
# Summary of the method: as §1
# CaBbc1 = target: CaBbc1
# Summary of the method: as §1
# CaBem1-D1 = target: CaBem1-D1
# Summary of the method: as §1
# CaBzz1-D1 = target: CaBzz1-D1
# Summary of the method: as §1
# CaBzz1-D2 = target: CaBzz1-D2
# Summary of the method: as §1
# CaCyk3 = target: CaCyk3
# Summary of the method: as §1
# CaFus1 = target: CaFus1
# Summary of the method: as §1
# CaHof1 = target: CaHof1
# Summary of the method: as §1
# CaHse1 = target: CaHse1
# Summary of the method: as §1
# CaLsb1 = target: CaLsb1
# Summary of the method: as §1
# CaLsb4 = target: CaLsb4
# Summary of the method: as §1
# CaMyo5 = target: CaMyo5
# Summary of the method: as §1
binder,measurement,setting,value
AATTSTPPLPRRRAT,SPOT peptide array binding signal intensity,CaNbp2,94
same,SPOT peptide array binding signal intensity,CaRvs167,700
same,SPOT peptide array binding signal intensity,CaRvs167-3,1
same,SPOT peptide array binding signal intensity,CaSho1,7
same,SPOT peptide array binding signal intensity,CaSla1-D1-D2,906
same,SPOT peptide array binding signal intensity,CaSla1-D3,≤ 0
same,SPOT peptide array binding signal intensity,ScAbp1,109
same,SPOT peptide array binding signal intensity,ScBbc1,726
same,SPOT peptide array binding signal intensity,ScBem1-D1,3
same,SPOT peptide array binding signal intensity,ScBzz1-D1,10.5
same,SPOT peptide array binding signal intensity,ScBzz1-D2,9
same,SPOT peptide array binding signal intensity,ScCyk3,16
same,SPOT peptide array binding signal intensity,ScFus1,≤ 0
same,SPOT peptide array binding signal intensity,ScHof1,9.75
same,SPOT peptide array binding signal intensity,ScHse1,70
same,SPOT peptide array binding signal intensity,ScLsb1,232
same,SPOT peptide array binding signal intensity,ScLsb2,202
same,SPOT peptide array binding signal intensity,ScLsb3,6300
same,SPOT peptide array binding signal intensity,ScLsb4,2060
same,SPOT peptide array binding signal intensity,ScMyo3,≤ 0
same,SPOT peptide array binding signal intensity,ScMyo5,≤ 0
same,SPOT peptide array binding signal intensity,ScNbp2,20
same,SPOT peptide array binding signal intensity,ScPex13,1080
same,SPOT peptide array binding signal intensity,ScRvs167,2000
same,SPOT peptide array binding signal intensity,ScSho1,≤ 0
same,SPOT peptide array binding signal intensity,ScSla1-D1-D2,760
same,SPOT peptide array binding signal intensity,ScSla1-D3,11
same,SPOT peptide array binding signal intensity,SpAbp1-D1,16
same,SPOT peptide array binding signal intensity,SpBbc1,104
same,SPOT peptide array binding signal intensity,SpBzz1-D1,877
same,SPOT peptide array binding signal intensity,SpBzz1-D2,≤ 0
same,SPOT peptide array binding signal intensity,SpCyk3,9
same,SPOT peptide array binding signal intensity,SpHof1,178
same,SPOT peptide array binding signal intensity,SpHof1-2,78.5
same,SPOT peptide array binding signal intensity,SpHof1-3,66.5
same,SPOT peptide array binding signal intensity,SpHse1,8.25
same,SPOT peptide array binding signal intensity,SpLsb1,712
same,SPOT peptide array binding signal intensity,SpLsb4,4540
same,SPOT peptide array binding signal intensity,SpMyo1,113
same,SPOT peptide array binding signal intensity,SpNbp2,1.5
same,SPOT peptide array binding signal intensity,SpPex13,3
same,SPOT peptide array binding signal intensity,SpRvs167,1970
same,SPOT peptide array binding signal intensity,SpSla1-D1-D2,15.5
same,SPOT peptide array binding signal intensity,SpSla1-D3,≤ 0
LRWRHKFFLPAIAAI,SPOT peptide array binding signal intensity,AgAbp1,73
same,SPOT peptide array binding signal intensity,AgBbc1,14.2
same,SPOT peptide array binding signal intensity,AgBem1-D1,52.5
same,SPOT peptide array binding signal intensity,AgBzz1-D1,≤ 0
same,SPOT peptide array binding signal intensity,AgBzz1-D2,≤ 0
same,SPOT peptide array binding signal intensity,AgCyk3,0.5
same,SPOT peptide array binding signal intensity,AgFus1,299
same,SPOT peptide array binding signal intensity,AgHof1,9.38
same,SPOT peptide array binding signal intensity,AgHse1,979
same,SPOT peptide array binding signal intensity,AgLsb1,≤ 0
same,SPOT peptide array binding signal intensity,AgLsb4,18.8
same,SPOT peptide array binding signal intensity,AgMyo5,≤ 0
same,SPOT peptide array binding signal intensity,AgNbp2,14.8
same,SPOT peptide array binding signal intensity,AgRvs167,1.17
same,SPOT peptide array binding signal intensity,AgSho1,32
same,SPOT peptide array binding signal intensity,AgSla1-D1-D2,2.5
same,SPOT peptide array binding signal intensity,AgSla1-D3,2.25
same,SPOT peptide array binding signal intensity,CaAbp1-D1,312
same,SPOT peptide array binding signal intensity,CaAbp1-D2,422
same,SPOT peptide array binding signal intensity,CaBbc1,13
same,SPOT peptide array binding signal intensity,CaBem1-D1,4.5
same,SPOT peptide array binding signal intensity,CaBzz1-D1,23.2
same,SPOT peptide array binding signal intensity,CaBzz1-D2,0.25
same,SPOT peptide array binding signal intensity,CaCyk3,1.5
same,SPOT peptide array binding signal intensity,CaFus1,728
same,SPOT peptide array binding signal intensity,CaHof1,≤ 0
same,SPOT peptide array binding signal intensity,CaHse1,28.5
same,SPOT peptide array binding signal intensity,CaLsb1,0.25
same,SPOT peptide array binding signal intensity,CaLsb4,2.5
same,SPOT peptide array binding signal intensity,CaMyo5,4
same,SPOT peptide array binding signal intensity,CaNbp2,116
same,SPOT peptide array binding signal intensity,CaRvs167,12.8
same,SPOT peptide array binding signal intensity,CaRvs167-3,24
same,SPOT peptide array binding signal intensity,CaSho1,228
same,SPOT peptide array binding signal intensity,CaSla1-D1-D2,≤ 0
same,SPOT peptide array binding signal intensity,CaSla1-D3,3.12
same,SPOT peptide array binding signal intensity,ScAbp1,53.5
same,SPOT peptide array binding signal intensity,ScBbc1,0.875
same,SPOT peptide array binding signal intensity,ScBem1-D1,9.5
same,SPOT peptide array binding signal intensity,ScBzz1-D1,4.5
same,SPOT peptide array binding signal intensity,ScBzz1-D2,14.2
same,SPOT peptide array binding signal intensity,ScCyk3,18.5
same,SPOT peptide array binding signal intensity,ScFus1,209
same,SPOT peptide array binding signal intensity,ScHof1,1.25
same,SPOT peptide array binding signal intensity,ScHse1,1040
same,SPOT peptide array binding signal intensity,ScLsb1,0.25
same,SPOT peptide array binding signal intensity,ScLsb2,≤ 0
same,SPOT peptide array binding signal intensity,ScLsb3,≤ 0
same,SPOT peptide array binding signal intensity,ScLsb4,4.25
same,SPOT peptide array binding signal intensity,ScMyo3,≤ 0
same,SPOT peptide array binding signal intensity,ScMyo5,≤ 0
same,SPOT peptide array binding signal intensity,ScNbp2,20.2
same,SPOT peptide array binding signal intensity,ScPex13,≤ 0
same,SPOT peptide array binding signal intensity,ScRvs167,1.5
same,SPOT peptide array binding signal intensity,ScSho1,759
same,SPOT peptide array binding signal intensity,ScSla1-D1-D2,≤ 0
same,SPOT peptide array binding signal intensity,ScSla1-D3,≤ 0
same,SPOT peptide array binding signal intensity,SpAbp1-D1,166
same,SPOT peptide array binding signal intensity,SpBbc1,1.75
same,SPOT peptide array binding signal intensity,SpBzz1-D1,≤ 0
